Hits are enriched below; roughly 2.4% of the tested compounds scored in any of these assays.
D2 PAM-1 – Beta-Arrestin HTS for Positive Allosteric Modulators of the Human D2 Dopamine Receptor: Potentiators. D(2) dopamine receptor (Homo sapiens), P14416. DiscoveRx D2 beta-arrestin cells, luminescence, 90 min; 100% = 57 uM dopamine signal. potentiation, % (concentration not given with the values). hit rate 0.23% among 360,000. AID 624464, 2012; in the data active = potentiation above about 50%; inconclusive = mostly about 30% to 49%
Target sequence (P14416 whole entry, looked up): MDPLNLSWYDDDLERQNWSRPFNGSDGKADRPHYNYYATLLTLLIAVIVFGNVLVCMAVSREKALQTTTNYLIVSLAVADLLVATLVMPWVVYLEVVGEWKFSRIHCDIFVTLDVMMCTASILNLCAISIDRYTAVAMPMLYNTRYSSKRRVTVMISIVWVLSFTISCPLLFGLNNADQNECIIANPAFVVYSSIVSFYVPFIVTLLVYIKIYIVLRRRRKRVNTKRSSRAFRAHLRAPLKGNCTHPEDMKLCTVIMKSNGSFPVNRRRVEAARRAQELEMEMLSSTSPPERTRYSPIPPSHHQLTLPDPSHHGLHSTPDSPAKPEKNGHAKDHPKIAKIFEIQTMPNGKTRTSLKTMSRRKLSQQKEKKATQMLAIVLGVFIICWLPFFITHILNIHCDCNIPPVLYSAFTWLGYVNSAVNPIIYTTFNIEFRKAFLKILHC
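PathHunter D2 cells, attached overnight at 37 deg C, received compound in DMSO plus dopamine at EC20 (50 nM final) for 90 min at 37 deg C. Beta-arrestin recruitment was read as luminescence after 1 h with detection reagent at ambient temperature.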
D2 antag – HTS Assay for Allosteric Antagonists of the Human D2 Dopamine Receptor: Primary Screen for Antagonists; D(2) dopamine receptor (Homo sapiens), P14416; HEK293 TREx D2 cells, calcium flux, dopamine EC80; inhibition, % at 10 µM; hit rate 2% among 340,000; AID 485344, 2010; in the data active = inhibition above about 30%; inactive = below that, where a call was filed
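Read-out: kinetic calcium fluorescence (1 cycle/s) in inducible HEK293 T-REx D2 cells after an EC80 dopamine addition that followed 180 s compound preincubation. Loss of the dopamine response indicates antagonism.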
D2 ag-1 – Beta-Arrestin HTS for Positive Allosteric Modulators of the Human D2 Dopamine Receptor: Agonists. AID 624465, 2012. hit rate 0.084% among 360,000. D(2) dopamine receptor (Homo sapiens), P14416. activation, % (test concentration not listed). DiscoveRx PathHunter D2 beta-arrestin, luminescence, 90 min; 100% = 57 uM dopamine signal; in the data active = activation above about 40%; inconclusive = between about 15% and that limit
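DiscoveRx PathHunter D2 beta-arrestin cells (2,100/well) attached overnight, then compound-stimulated 90 min at 37 C in HBSS/10 mM HEPES/0.1% Tween-20 buffer; beta-galactosidase complementation read by luminescence after 1 h at ambient temperature. Dopamine 57 uM final (EC100) as control.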
D2 PAM-2 – HTS Assay for Positive Allosteric Modulators of the Human D2 Dopamine Receptor: Primary Screen for Potentiators | HEK293 T-REx D2, calcium flux, EC20 dopamine potentiation | potentiation, % at 10 µM | D(2) dopamine receptor (Homo sapiens), P14416 | hit rate 0.34% among 340,000;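 active = potentiation over 3 SD above the plate norm, cut at about 30% in these data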
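Cells plated with tetracycline inducer and held overnight at 30 C; calcium dye loaded 30–90 min at room temperature; baseline taken, compound added and read 180 s; EC20 dopamine then added and read 180 s.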
D2 ag-2 – HTS Assay for Allosteric Agonists of the Human D2 Dopamine Receptor: Primary Screen for Agonists. D(2) dopamine receptor (Homo sapiens), P14416. HEK293 T-REx D2 cells, calcium flux agonist mode. activation, % at 2 µM. hit rate 0.53% among 340,000. AID 485358, 2010;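 active = activation over 3 SD above normal in the single-dose calcium agonist read, cut at about 30% in these data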
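Tetracycline-induced HEK293 Trex cells with D2 receptor force-coupled to calcium signaling, plated overnight at 30 C and loaded with no-wash calcium dye. Calcium flux read kinetically for 180 s after compound addition; responses flag agonists.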
A number is an active result; i = inactive; ? = inconclusive; nt = no result shown; ! = a repeat was not active.

SMILES	D2 PAM-1	D2 antag	D2 ag-1	D2 PAM-2	D2 ag-2
CCc1nc(SCC(=O)Nc2ccccc2OC)c2c(C)c(C)sc2n1	i	i	i	i	i
N/C(=N\OC(=O)c1cccc2ccccc12)c1cccc([N+](=O)[O-])c1	83	i	?	i	i
N/C(=N\OC(=O)c1cc(Cl)ccc1Cl)c1cccnc1	73	nt	?	i	nt
Cc1ccccc1-c1nc(CN2CCC(C(=O)NC(C)C)CC2)c(C)o1	nt	nt	nt	i	i
COCCNc1nc(-c2cc3ccccc3o2)cs1	i	38	i	i	i
O=C(/C=C/Nc1ccc(F)cc1)c1ccc(Oc2ncccn2)cc1	i	34	i	i	i
O=c1cc(C(F)(F)F)oc2c1ccc1ccccc12	i	34	i	i	i
CCOc1cccc(/C(O)=C2/C(=O)C(=O)N(CCOC)C2c2ccco2)c1 (stereo not drawn)	i	i	i	34	i
CCC(CC)C(=O)Nc1ccccc1C(=O)OCc1cc(=O)n2nc(C3CCCCC3)sc2n1	nt	nt	nt	i	i
COCCCN1CCN(C2Cc3ccccc3Sc3ccc(Cl)cc32)CC1 (stereo not drawn)	i	107	i	i	i
COc1ccc(CCNc2nc3c(c(=O)n(C)c(=O)n3C)n2Cc2ccc(F)cc2)cc1OC	nt	nt	nt	i	i
Cc1ccccc1CN1C(=O)c2ccccc2Sc2ccc(C(=O)NC3CCCCC3)cc21	nt	nt	nt	i	i
CCC(C)Oc1ccc(/C=C/c2[nH]c(=O)[nH]c(=O)c2[N+](=O)[O-])cc1OC (stereo not drawn)	i	i	i	34.3	i
Cc1[nH]n2c(=O)c3c(nc2c1-c1ccccc1)CCCC3	i	i	i	i	i
CCOc1ccc(N(CC(=O)NCCOc2ccc(C)cc2)S(=O)(=O)c2ccccc2)cc1	i	i	i	i	i
CCCCc1ccc(NC(=O)CSc2nc3ccccc3nc2N2CCOCC2)cc1	nt	nt	nt	i	i
Cc1cc(C)c(NC(=O)CSCc2c(C)noc2C)c(C)c1	i	49	i	i	i
Cc1cc(O)c2c(c1)C(=O)[C@@]13Oc4c5c(c(O)c6c(O)cc(C)cc46)C(=O)C[C@H](O)[C@H]5[C@@H]1[C@@H](O)CC(=O)C3=C2O	66	nt	i	nt	nt
Cc1ccccc1NC(=O)C1CCN(S(=O)(=O)c2cccc3nonc23)CC1	i	i	i	44!	i
CC1(C)CC(=O)C(=Cc2cn(-c3ccccc3)nc2-c2ccc(Cl)cc2)C(=O)C1	i	32.3	i	i	i
Cc1oc2ccc(OS(C)(=O)=O)cc2c1C(=O)OC(C)C	i	i	i	nt	i
O=C(c1ccc2c(=O)n3c(nc2c1)CCCCC3)N1CCN(c2ccc(F)cc2)CC1	i	i	i	i	i
N/C(=N\OC(=O)c1ccc2ccccc2c1)c1cccc([N+](=O)[O-])c1	107.6	i	?	i	i
CC1CCN(CCCNC(=O)COc2cc(=O)n(C)c3ccccc23)CC1	i	34	i	i	i
CN(C)c1ncnc2c1ncn2[C@H]1CN(Cc2ccc(-c3ccccc3)cc2)C[C@@H](CO)O1	i	nt	i	nt	nt
SMILES	D2 PAM-1	D2 antag	D2 ag-1	D2 PAM-2	D2 ag-2
CCOc1ccc(N2CC(C(=O)Nc3ccc(S(=O)(=O)Nc4nccs4)cc3)CC2=O)cc1 (stereo not drawn)	i	32	i	i	i
CCC(C)Sc1nc2c(c(=O)[nH]c(=O)n2C)n1CC(O)COc1ccccc1C (stereo not drawn)	i	30	i	i	i
Cc1cccc(C)c1OCc1n[nH]c(=S)n1N	i	43	i	i	i
NNc1nc(Nc2ccc([N+](=O)[O-])cc2)nc(N2CCCCCC2)n1	i	i	i	i	i
COc1ccccc1N1CCN(C2CCCC(C)C2)CC1 (stereo not drawn)	i	33.9	i	i	i
COc1cccc(-c2ccc(-c3noc(-c4ccccc4F)n3)c(OC)n2)c1	i	40	i	i	i
CCC(C)NC(=O)COC(=O)c1cc([N+](=O)[O-])ccc1Sc1nc(C)cs1 (stereo not drawn)	51	i	i	i	i
C[C@@H]1NC(=O)c2cc([N+](=O)[O-])cc(I)c2OCC[C@@H](C(N)=O)NC(=O)[C@H](CCCCN)NC1=O	i	i	i	i	i
Cc1ccc(S(=O)(=O)Nc2c(O)ccc3ccccc23)cc1	i	nt	56	nt	nt
CC(=O)c1cccc(NC(=O)CC2SC(N3CCCCC3)=NC2=O)c1 (stereo not drawn)	i	45.3	i	i	i
O=C(Nc1cccc(Cl)c1)c1cc(S(=O)(=O)N2CCOCC2)cs1	i	34.8	i	i	i
COc1ccc(NC(=O)c2cc(S(=O)(=O)N3CCCC(C)C3)cn2C)c(OC)c1 (stereo not drawn)	nt	nt	nt	i	i
COc1ccc(OC)c(NC(=O)C(C)N2c3cccc4cccc(c34)S2(=O)=O)c1 (stereo not drawn)	i	33.6	i	i	i
Cn1c(CC(=O)NNC(=O)c2ccc(F)cc2Cl)nc2ccccc21	i	i	i	i	i
COc1cc(NC(=O)c2nn(C)c3c2CS(=O)(=O)c2ccccc2-3)cc(OC)c1	i	i	i	i	i
CCC(=O)Nc1cccc(-c2csc(-c3ccccc3)n2)c1	i	38	i	i	i
COc1cc2[nH]c(C(=O)NCCc3ccccc3)cc2c(OC)c1OC	i	79	i	i	i
O=C(Nc1ccc2nc3n(c(=O)c2c1)CCCCC3)c1ccccc1[N+](=O)[O-]	i	30.2	i	i	i
OCCC1CN(CCCc2ccccc2)CCN1CCc1ccccc1 (stereo not drawn)	i	i	i	i	i
COc1cccc(NC(=O)C2CCN(S(=O)(=O)c3cccc4nonc34)CC2)c1	nt	nt	nt	i	i
CCN(CC)c1ccc(/C=C/C(=O)c2ccc(Br)cc2)cc1	i	71	i	i	94
CN1CCN(CCOCCOc2ccc(Br)cc2Cl)CC1	i	31	i	i	i
Cc1cccc(C)c1OCC(=O)OCC(=O)c1ccc2c(c1)NC(=O)CO2	i	30	i	i	i
COc1ccc(/C(N)=N/OC(=O)c2cccc([N+](=O)[O-])c2)cc1	i	i	i	i	i
COc1ccc(CNC(=O)CCNS(=O)(=O)c2cc(Br)cnc2N)cc1	i	i	i	45.7	i
SMILES	D2 PAM-1	D2 antag	D2 ag-1	D2 PAM-2	D2 ag-2
CCOC(=O)c1cccc(NC(=O)NC2COc3ccccc3C2)c1 (stereo not drawn)	nt	nt	nt	nt	i
CCOc1ccccc1NC(=O)CN1C(=O)COc2ccc(S(=O)(=O)N3CCOCC3)cc21	i	36	i	i	i
CCOc1ccc(S(=O)(=O)N(C(=O)c2ccncc2)c2ccc3oc(C)c(C(=O)OC)c3c2)cc1	nt	nt	nt	i	i
CC1CCCN(CCCNC(=O)c2ccc3c(c2)N(Cc2ccc(F)cc2)C(=O)c2ccccc2S3=O)C1 (stereo not drawn)	i	74	i	i	i
COc1ccc2c(c1)c(C(O)CN1CCC(Cc3ccccc3)CC1)c(C)n2C (stereo not drawn)	i	51	i	i	i
Cc1ccc(S(=O)(=O)Cc2ccc(C(=O)NCCCN3CCCC3=O)o2)cc1	i	34	i	i	i
Cc1c(O)ccc(C(=O)CN2CCN(c3ccccc3F)CC2)c1O	i	i	i	i	i
Cn1c(=O)c2sccc2n2c(CCC(=O)Nc3ccc(F)cc3)nnc12	nt	nt	nt	i	i
Cc1cccc(N2CCN(C(=O)C3CCCN(S(=O)(=O)c4ccc(Br)s4)C3)CC2)c1C (stereo not drawn)	nt	nt	nt	i	i

From PubChem BioAssay
